Source: PubChem BioAssay (NCATS)
Records with an inconclusive call do not appear. The source made the active and inactive calls. Unless noted, calls follow the shape of the dose curve; as a rule, active = well fitted curve in the direction sought with a large enough effect; inconclusive = small, poorly fitted or top-dose-only effect, or another doubt; inactive = no such curve, though single readings can be large; an effect the other way counts as inactive or inconclusive.

Key:
[1] = AP1 Signaling Pathway (AID 357; active = well fitted curve in either direction with a large enough effect, not every such curve was filed as active;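 also: ME-180 reporter cells stimulated with EGF at its EC50 level; % is scaled to controls: 0 for no effect and ±100 for the full control effect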)
How it was run: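 A ratiometric CCF4 readout (405 nm excitation; 460 and 530 nm emission) quantified AP-1-driven beta-lactamase in ME-180 cells after 5 h with compound and EC50 EGF; AC50 values were derived for activators and inhibitors.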

[2] = target: Cytochrome P450 1A2 (Homo sapiens) (UniProt P05177); test: p450-cyp1a2 (AID 410; calls by dose curve; also: potency is read from the fitted curve at half-maximal effect;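 as to activity change, negative = inhibition: -100% = full effect of reference inhibitor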)
How it was run: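 Read-out is luminescence from luciferin produced by CYP1A2 demethylation of Luciferin-ME (100uM, at Km). Detection reagent stopped the 60 min NADPH-dependent reaction; signals were normalized to 57 uM furafylline.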

[3] = NFAT Signaling Pathway (AID 444; active = well fitted curve in either direction with a large enough effect, not every such curve was filed as active;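 also: carbachol stimulus at about its EC50 of 1 µM final; % is scaled to controls: 0 for no effect and ±100 for the full control effect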); conditions: Jurkat NFAT-bla M1, carbachol, beta-lactamase ratio, 5 h; at 17.2 µM (top of the series) unless noted
How it was run: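 Jurkat cells with NFAT-driven β-lactamase reporter and co-expressed M1 receptor, stimulated with carbachol (final 1 uM, ~EC50), compound titration, 5 h at 37 °C. CCF4 loaded 1 h at RT; 460/530 nm ratio gave %activity and AC50.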

[4] = Stat Signaling Pathway (AID 446; active = well fitted curve in either direction with a large enough effect, not every such curve was filed as active;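 also: ME-180 cervical cancer cells given 40 pM IL-6 alongside compound; SIE-controlled beta-lactamase reporter measured as 460/530 nm FRET emission ratio; % is scaled to controls: 0 for no effect and ±100 for the full control effect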)
How it was run: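 Compound effects on IL-6-induced STAT reporter activity were measured in ME-180 cells. After overnight culture, cells were co-treated with 40 pM IL-6 for 5 hrs before beta-lactamase substrate loading at room temperature.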

[5] = target: Mitogen-activated protein kinase 10 (Mus musculus) (UniProt Q61831); test: JNK3 AlphaScreen Assay (AID 530; active = well fitted curve in either direction with a large enough effect, not every such curve was filed as active;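 also: kinase came from lysate of stimulated human HepG2 cells; signal reports phosphorylation of biotinylated GST-cJun 1-79 at Ser73 with 10 µM ATP; % is scaled to controls: 0 for no effect and ±100 for the full control effect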)
How it was run: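 HepG2 lysate (IL-1b/TNFa pre-activated) + biotin-GST-cJun 1-79 + anti-pSer73 cJun; cpd titration, 15 min RT; ATP 10 uM start; Tris pH 7.6, MgCl2, DTT, vanadate; beads in EDTA buffer; AlphaScreen.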

[6] = target: 3',5'-cyclic-AMP phosphodiesterase 4B (Homo sapiens) (UniProt Q07343); test: qHTS Assay for Inhibitors of PDE-IV (AID 607; active = well fitted activation curve with a large enough effect in the main read-out, with a control signal flat, not every such curve was filed as active; also: % of control where 0% means no effect)
How it was run: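 ACTOne HEK293 cells carry a modified cAMP-gated CNG channel and express endogenous PDE4; plated 1000 cells/well, compounds up to 22.9 uM final. Membrane-potential dye fluorescence (ex 535/em 590) was read; parental cells received 10 uM forskolin + 100 uM RO 20-1724.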

[7] = qHTS Assay for Lipid Storage Modulators (AID 1519; calls by dose curve); conditions: Drosophila S3 cells, BODIPY lipid droplet/cell ratio, laser cytometry, cells loaded with oleic acid; for activity change, negative = inhibition: at 25.7 µM (top of the series)
How it was run: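 Cells seeded at 5,000 per well were treated with compounds over a concentration series and loaded with oleic acid (400 uM, as added). Lipid droplet fluorescence (488 nm excitation, 500-530 nm channel) was read by laser-scanning cytometry and normalized to 20 uM Triacsin C.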

[8] = target: Ubiquitin carboxyl-terminal hydrolase 1 (Homo sapiens) (UniProt O94782); test: Inhibitors of USP1/UAF1: Pilot qHTS (AID 504865);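 also: rhodamine fluorescence freed from ubiquitin-rhodamine substrate followed over time; top concentration of the series differs between compounds; % is scaled to controls: 0 for no effect and ±100 for the full control effect; nearly all actives have a fitted effect of over 35% in size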
How it was run: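 Kinetic fluorescence assay: 1nM USP1/UAF1, 15 min compound preincubation, then 150nM Ub-Rho; 480/540 nm.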

[9] = target: Glucocorticoid receptor (Homo sapiens) (UniProt P04150); test: GR-GFP Redistribution (AID 450;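 active = compounds whose dose series gives a full or clear partial fitted curve of increased nuclear translocation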; also: potency is read from the fitted curve at half-maximal effect); conditions: U2OS GR-GFP nuclear translocation, laser cytometry, 2 h
[10] = target: Glucocorticoid receptor (Homo sapiens) (UniProt P04150); test: GR-EFC Redistribution (AID 451; calls by dose curve; also: potency is read from the fitted curve at half-maximal effect); conditions: CHO-K1 GR-EFC translocation, beta-gal luminescence, 2 h
How it was run: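 CHO-K1 cells expressing nuclear EA and GR-ED fragments of b-gal; compounds titrated up to 46 uM final, 2 h at 37 C. GR nuclear translocation read as complemented b-gal luminescence after 1 h RT detection.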

[11] = target: ATP-dependent 6-phosphofructokinase (Trypanosoma brucei brucei) (UniProt O15648); test: qHTS Assay to Find Inhibitors of T. brucei phosphofructokinase: hit validation (AID 492961); also: % is scaled to controls: 0 for no effect and ±100 for the full control effect
How it was run: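 Luminescence from ADP-Glo reports ADP generated as T. brucei PFK (1.25 nM) phosphorylates 0.5 mM fructose-6-phosphate using 0.1 mM ATP. Reactions ran 45 min at room temperature, pH 8.0.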

[12] = target: Luciferin 4-monooxygenase (Photinus pyralis) (UniProt P08659); test: Biochemical firefly luciferase enzyme assay for NPC (AID 624030);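 also: purified P. pyralis luciferase at 10 nM with luciferin and ATP substrate; 0% = DMSO and -100% = full luciferase inhibition by PTC124 control; nearly all actives have a fitted effect of over 70% in size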
How it was run: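 Purified P. pyralis luciferase at 10 nM in 50 mM Tris Acetate (final), luminescence read within 5 minutes of enzyme addition to compounds. Activity normalised to PTC124 versus DMSO; concentration-response curves classed by r2, magnitude and activity.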

[13] = S16 Schwann cell viability assay (CellTiter-Glo assay) (AID 624031);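 also: cellular ATP luminescence as a viability measure; plate controls were DMSO-treated cells for no effect and cell-free wells for full effect; nearly all actives have a fitted effect of over 70% in size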
How it was run: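 This viability control uses native rat S16 Schwann cells grown in DMEM plus 10% FBS. After a 24 h compound treatment at 37 °C, CellTiter-Glo luminescence reports ATP content, scaled against DMSO-treated and cell-free wells.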

[14] = qHTS profiling for inhibitors of Plasmodium falciparum proliferation (AID 504749); also: nearly all actives have a fitted effect of over 60% in size; also: potency is read from the fitted curve at half-maximal effect;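 as to activity, negative = inhibition: 0% = DMSO vehicle and full inhibition = artemisinin control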; conditions: P. falciparum in erythrocytes, SYBR Green DNA, 72 h
How it was run: (§1)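 SYBR Green fluorescence (ex 485 nm, em 535 nm) reports parasite DNA after 72 h compound exposure of infected red cells at 0.3% parasitemia, 2.5% hematocrit; signal normalized to 0.29 uM artemisinin and vehicle wells.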

C2A = test: as above; conditions: P. falciparum in erythrocytes, SYBR Green DNA, 72 h; series mostly up to 12.8 µM
How it was run: as §1

CP191 = test: as above; conditions: P. falciparum in erythrocytes, SYBR Green DNA, 72 h; series mostly up to 12.8 µM
How it was run: as §1

CP250 = test: as above; conditions: P. falciparum in erythrocytes, SYBR Green DNA, 72 h; series mostly up to 12.8 µM
How it was run: as §1

FAB9 = test: as above; conditions: P. falciparum in erythrocytes, SYBR Green DNA, 72 h; series mostly up to 12.8 µM
How it was run: as §1

JCK = test: as above; conditions: P. falciparum in erythrocytes, SYBR Green DNA, 72 h; series mostly up to 12.8 µM
How it was run: as §1

SC27B = test: as above; conditions: P. falciparum in erythrocytes, SYBR Green DNA, 72 h; series mostly up to 12.8 µM
How it was run: as §1

[15] = measured here: cell count channel max response
[16] = measured here: lipid channel max response
[17] = at 12.8 µM (top of the series), parasite line A
[18] = at 12.8 µM (top of the series), parasite line B

Chain of Cytochrome P450 1A2 (Homo sapiens) (P05177 whole entry, looked up): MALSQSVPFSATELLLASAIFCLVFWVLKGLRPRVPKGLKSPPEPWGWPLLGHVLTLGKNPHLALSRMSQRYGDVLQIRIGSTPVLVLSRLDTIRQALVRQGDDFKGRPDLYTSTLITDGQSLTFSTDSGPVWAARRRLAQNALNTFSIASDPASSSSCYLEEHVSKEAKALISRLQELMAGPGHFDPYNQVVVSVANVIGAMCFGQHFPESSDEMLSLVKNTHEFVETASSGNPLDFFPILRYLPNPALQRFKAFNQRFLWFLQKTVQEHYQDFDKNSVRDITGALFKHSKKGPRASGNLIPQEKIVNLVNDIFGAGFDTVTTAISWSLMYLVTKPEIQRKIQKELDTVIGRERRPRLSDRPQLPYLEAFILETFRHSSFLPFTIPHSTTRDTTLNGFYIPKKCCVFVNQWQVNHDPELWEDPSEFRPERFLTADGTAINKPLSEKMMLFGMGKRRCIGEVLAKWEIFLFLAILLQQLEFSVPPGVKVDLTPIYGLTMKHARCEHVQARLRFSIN
Chain of Ubiquitin carboxyl-terminal hydrolase 1 (Homo sapiens) (O94782 whole entry, looked up): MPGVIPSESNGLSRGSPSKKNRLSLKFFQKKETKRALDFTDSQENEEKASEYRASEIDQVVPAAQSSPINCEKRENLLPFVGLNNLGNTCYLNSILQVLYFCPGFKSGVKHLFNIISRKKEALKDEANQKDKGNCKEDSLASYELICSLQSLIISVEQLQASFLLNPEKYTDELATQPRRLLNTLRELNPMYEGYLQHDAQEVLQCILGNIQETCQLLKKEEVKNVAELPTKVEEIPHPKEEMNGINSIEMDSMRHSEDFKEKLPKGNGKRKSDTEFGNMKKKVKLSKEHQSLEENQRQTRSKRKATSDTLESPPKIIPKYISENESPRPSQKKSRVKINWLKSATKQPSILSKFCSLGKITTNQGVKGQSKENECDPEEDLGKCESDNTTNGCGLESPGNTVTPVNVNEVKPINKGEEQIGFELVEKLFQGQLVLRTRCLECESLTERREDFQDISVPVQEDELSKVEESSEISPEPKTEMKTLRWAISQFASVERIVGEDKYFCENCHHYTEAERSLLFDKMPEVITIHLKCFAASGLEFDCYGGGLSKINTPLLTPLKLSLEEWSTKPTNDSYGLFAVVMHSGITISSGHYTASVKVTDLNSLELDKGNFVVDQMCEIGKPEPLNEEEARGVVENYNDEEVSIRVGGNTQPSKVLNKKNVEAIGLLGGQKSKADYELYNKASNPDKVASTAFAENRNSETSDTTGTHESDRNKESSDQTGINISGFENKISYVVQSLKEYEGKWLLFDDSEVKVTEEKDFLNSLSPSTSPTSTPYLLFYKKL
Chain of 3',5'-cyclic-AMP phosphodiesterase 4B (Homo sapiens) (Q07343 whole entry, looked up): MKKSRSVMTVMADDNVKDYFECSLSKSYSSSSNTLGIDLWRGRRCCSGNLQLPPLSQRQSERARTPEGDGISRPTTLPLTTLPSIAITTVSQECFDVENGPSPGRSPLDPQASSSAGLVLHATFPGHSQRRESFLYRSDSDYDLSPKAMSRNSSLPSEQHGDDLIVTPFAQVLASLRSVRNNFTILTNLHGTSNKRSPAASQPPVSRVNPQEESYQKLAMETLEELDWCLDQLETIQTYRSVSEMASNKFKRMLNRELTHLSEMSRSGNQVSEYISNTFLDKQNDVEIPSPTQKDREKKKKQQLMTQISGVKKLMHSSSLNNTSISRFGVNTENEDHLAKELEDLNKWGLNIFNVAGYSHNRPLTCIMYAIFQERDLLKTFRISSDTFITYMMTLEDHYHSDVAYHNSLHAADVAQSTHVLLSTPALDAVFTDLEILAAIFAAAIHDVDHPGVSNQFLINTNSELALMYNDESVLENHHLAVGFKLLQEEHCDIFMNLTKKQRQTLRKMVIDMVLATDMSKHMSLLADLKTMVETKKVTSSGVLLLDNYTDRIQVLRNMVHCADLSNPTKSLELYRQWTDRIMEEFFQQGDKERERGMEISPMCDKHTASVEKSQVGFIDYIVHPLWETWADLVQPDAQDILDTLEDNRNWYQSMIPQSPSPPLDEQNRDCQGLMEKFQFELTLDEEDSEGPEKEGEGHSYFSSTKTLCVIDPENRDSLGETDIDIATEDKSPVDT
Chain of Luciferin 4-monooxygenase (Photinus pyralis) (P08659 whole entry, looked up): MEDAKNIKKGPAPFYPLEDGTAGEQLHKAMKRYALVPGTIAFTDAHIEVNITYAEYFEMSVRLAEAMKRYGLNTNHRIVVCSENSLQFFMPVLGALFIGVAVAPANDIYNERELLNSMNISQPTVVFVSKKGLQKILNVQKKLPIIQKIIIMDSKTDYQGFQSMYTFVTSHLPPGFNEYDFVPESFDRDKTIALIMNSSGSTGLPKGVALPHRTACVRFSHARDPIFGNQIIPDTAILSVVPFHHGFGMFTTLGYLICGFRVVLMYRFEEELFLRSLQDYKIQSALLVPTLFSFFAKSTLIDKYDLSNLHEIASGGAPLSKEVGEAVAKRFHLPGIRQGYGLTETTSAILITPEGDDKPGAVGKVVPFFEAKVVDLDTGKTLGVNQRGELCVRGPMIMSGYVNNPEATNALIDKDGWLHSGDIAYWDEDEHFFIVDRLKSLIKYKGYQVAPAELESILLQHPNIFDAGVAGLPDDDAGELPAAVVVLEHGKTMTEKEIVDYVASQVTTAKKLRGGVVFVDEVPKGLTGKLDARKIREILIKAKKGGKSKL
Chain of Glucocorticoid receptor (Homo sapiens) (P04150 whole entry, looked up, the tested form may be a part): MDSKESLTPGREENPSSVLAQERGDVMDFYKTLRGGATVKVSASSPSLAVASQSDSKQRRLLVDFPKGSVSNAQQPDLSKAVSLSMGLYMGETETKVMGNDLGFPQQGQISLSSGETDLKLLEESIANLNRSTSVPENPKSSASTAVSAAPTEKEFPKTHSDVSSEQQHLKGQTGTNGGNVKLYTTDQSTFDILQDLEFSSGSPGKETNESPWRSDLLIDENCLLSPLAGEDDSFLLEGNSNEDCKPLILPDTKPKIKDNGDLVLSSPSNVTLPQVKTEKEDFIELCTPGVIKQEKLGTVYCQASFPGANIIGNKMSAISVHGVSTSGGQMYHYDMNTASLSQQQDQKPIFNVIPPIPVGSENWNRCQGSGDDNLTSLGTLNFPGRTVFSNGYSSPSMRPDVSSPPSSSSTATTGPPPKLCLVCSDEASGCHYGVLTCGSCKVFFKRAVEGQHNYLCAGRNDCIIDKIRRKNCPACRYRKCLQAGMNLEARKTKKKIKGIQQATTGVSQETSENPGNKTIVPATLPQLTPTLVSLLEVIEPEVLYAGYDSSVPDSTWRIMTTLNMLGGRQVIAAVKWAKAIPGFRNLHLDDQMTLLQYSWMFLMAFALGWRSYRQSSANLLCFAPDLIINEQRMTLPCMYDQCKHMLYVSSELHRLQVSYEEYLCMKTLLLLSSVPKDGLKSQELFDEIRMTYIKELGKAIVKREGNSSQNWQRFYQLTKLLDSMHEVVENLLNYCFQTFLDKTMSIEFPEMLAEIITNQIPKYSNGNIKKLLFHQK
Chain of ATP-dependent 6-phosphofructokinase (Trypanosoma brucei brucei) (O15648 whole entry, looked up): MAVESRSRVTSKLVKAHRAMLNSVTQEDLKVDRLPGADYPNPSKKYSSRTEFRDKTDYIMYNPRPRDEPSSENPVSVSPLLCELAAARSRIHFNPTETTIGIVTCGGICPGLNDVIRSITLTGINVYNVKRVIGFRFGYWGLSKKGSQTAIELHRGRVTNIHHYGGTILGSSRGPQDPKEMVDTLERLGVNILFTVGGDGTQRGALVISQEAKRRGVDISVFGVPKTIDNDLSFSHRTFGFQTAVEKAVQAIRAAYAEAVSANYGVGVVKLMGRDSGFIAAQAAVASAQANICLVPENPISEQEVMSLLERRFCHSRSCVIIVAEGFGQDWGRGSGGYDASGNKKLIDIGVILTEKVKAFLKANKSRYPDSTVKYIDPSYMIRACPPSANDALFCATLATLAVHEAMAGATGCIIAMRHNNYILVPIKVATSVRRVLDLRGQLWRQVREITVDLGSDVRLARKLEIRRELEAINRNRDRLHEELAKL

Cc1onc(-c2c(Cl)cccc2Cl)c1C(=O)N[C@H]1C(=O)N2[C@H]1SC(C)(C)[C@H]2C(=O)O
-2.7%: max response [7, 15]
inactive: outcome [1] | Potency [2] | activity change, negative = inhibition [3] -5.49% | outcome [4] | Potency [5] | outcome [6] | activity change, negative = inhibition [7] -2.5% | Potency [8]
-4.28%: max response [7, 16]

CCC(=O)OCC(=O)[C@@]1(OC(=O)CC)[C@H](C)C[C@@H]2[C@H]3CCC4=CC(=O)C=C[C@]4(C)[C@]3(Cl)[C@@H](O)C[C@@]21C
-5.37%: max response [7, 15]
inactive: outcome [1] | Potency [2] | activity change, negative = inhibition [3] -10.9% | outcome [4] | Potency [5] | outcome [6] | activity change, negative = inhibition [7] -9.54%
-14.6%: max response [7, 16]

NCc1ccccc1CC(=O)N[C@@H]1C(=O)N2C(C(=O)O)=C(CSc3nnnn3CC(=O)O)CS[C@@H]12
-13.9%: max response [7, 16]
-14.4%: max response [7, 15]
inactive: outcome [1] | Potency [2] | outcome [4] | Potency [9] > 20.6 µM | Potency [10] > 20.6 µM | Potency [5] | outcome [6] | activity change, negative = inhibition [7] -0.0833% | outcome [11] | Potency [12] | outcome [13] | activity, negative = inhibition [14, 17] 1.91% | activity, negative = inhibition [14, 18] -4.65% | Potency (C2A) | Potency (CP191) | Potency (CP250) | Potency (FAB9) | Potency (JCK) | Potency (SC27B)

CC(=O)N(C[C@@H](O)CO)c1c(I)c(C(=O)NC[C@@H](O)CO)c(I)c(C(=O)NC[C@@H](O)CO)c1I
-19.4%: max response [7, 16]
-16.6%: max response [7, 15]
inactive: outcome [1] | Potency [2] | activity change, negative = inhibition [3] -8.29% | outcome [4] | Potency [5] | outcome [6] | activity change, negative = inhibition [7] -2.6% | Potency [8]

CC1(C)S[C@@H]2[C@H](NC(=O)C(N)c3ccccc3)C(=O)N2[C@H]1C(=O)O (stereo partly specified)
inactive: outcome [1] | Potency [2] | activity change, negative = inhibition [3] -1.78% | outcome [4] | Potency [5] | outcome [6] | activity change, negative = inhibition [7] -0.37% | Potency [8]
8.14%: max response [7, 15]
6.97%: max response [7, 16]

CCC(=O)O[C@@]1(C(=O)SCF)[C@@H](C)C[C@H]2[C@@H]3C[C@@H](F)C4=CC(=O)C=C[C@@]4(C)[C@]3(F)[C@@H](O)C[C@]21C
inactive: outcome [1] | Potency [2] | activity change, negative = inhibition [3] -22.7% | outcome [4] | Potency [5] | outcome [6] | activity change, negative = inhibition [7] 1.23% | outcome [11] | Potency [12] | outcome [13] | Potency (C2A) | Potency (CP250) | Potency (JCK) | Potency (SC27B)
-7.35%: max response [7, 15]
-5.95%: max response [7, 16]

C=N[C@H](C(=O)N[C@@H]1C(=O)N2[C@@H]1SC(C)(C)[C@@H]2C(=O)O)c1ccccc1
-2.49%: max response [7, 15]
-4.08%: max response [7, 16]
inactive: outcome [1] | Potency [2] | activity change, negative = inhibition [3] -0.342% | outcome [4] | Potency [5] | outcome [6] | activity change, negative = inhibition [7] -2.09% | Potency [8]

CC(=O)OCC(=O)[C@@]1(O)CC[C@@H]2[C@H]3CCC4=CC(=O)CC[C@]4(C)[C@]3(F)[C@@H](O)C[C@@]21C
9.02%: max response [7, 16]
inactive: outcome [1] | Potency [2] | activity change, negative = inhibition [3] -9.54% | outcome [4] | Potency [5] | outcome [6] | activity change, negative = inhibition [7] 0.165% | Potency [8]
9.04%: max response [7, 15]

Clc1ccc([C@H](Cn2ccnc2)OCc2csc3c(Cl)cccc23)c(Cl)c1
inactive: outcome [1] | outcome [4] | Potency [9] > 20.6 µM | Potency [10] > 20.6 µM | Potency [5] | activity change, negative = inhibition [7] 0.1% | outcome [11] | Potency [8] | Potency [12] | outcome [13]
active: Potency [2] 6.31 µM | Potency ([14]; parasite line B) 3.55 µM | Potency (SC27B) 4.47 µM
-11.9%: max response [7, 15]
-11.7%: max response [7, 16]

NC(=O)c1ccc[n+]([C@@H]2O[C@H](COP(=O)([O-])OP(=O)(O)OC[C@H]3O[C@@H](n4cnc5c(N)ncnc54)[C@@H](O)[C@@H]3O)[C@@H](O)[C@@H]2O)c1
-22.7%: max response [7, 16]
inactive: outcome [1] | Potency [2] | activity change, negative = inhibition [3] 1.83% | outcome [4] | Potency [5] | outcome [6] | activity change, negative = inhibition [7] -1.1% | Potency [8] | Potency [12] | activity, negative = inhibition [14, 17] 0.56% | activity, negative = inhibition [14, 18] 2.43% | Potency (C2A) | Potency (CP191) | Potency (CP250) | Potency (FAB9) | Potency (JCK) | Potency (SC27B)
-9.17%: max response [7, 15]

CC[C@H](Cc1c(I)cc(I)c(N)c1I)C(=O)O
inactive: outcome [1] | outcome [4] | Potency [9] > 20.6 µM | Potency [10] > 20.6 µM | Potency [5] | activity change, negative = inhibition [7] 0.772% | outcome [11] | Potency [8] | Potency [12] | outcome [13] | activity, negative = inhibition [14, 17] 7.39% | activity, negative = inhibition [14, 18] 11.4% | Potency (C2A) | Potency (CP191) | Potency (CP250) | Potency (FAB9) | Potency (JCK) | Potency (SC27B)
active: Potency [2] 12.6 µM
-5.12%: max response [7, 16]
-5.23%: max response [7, 15]

C#C[C@]1(O)CC[C@@H]2[C@H]3CCC4=Cc5oncc5C[C@]4(C)[C@@H]3CC[C@@]21C
-23.4%: max response [7, 16]
inactive: outcome [1] | outcome [4] | Potency [9] > 20.6 µM | Potency [10] > 20.6 µM | Potency [5] | activity change, negative = inhibition [7] -2.17% | Potency [8]
active: Potency [2] 10 µM
-23.2%: max response [7, 15]

CN(C/C=C\c1ccccc1)Cc1cccc2ccccc12
inactive: outcome [1] | outcome [4] | Potency [9] > 20.6 µM | Potency [10] > 20.6 µM | Potency [5] | activity change, negative = inhibition [7] -0.644% | outcome [11] | Potency [8] | Potency [12] | activity, negative = inhibition ([14]; at 28.7 µM (top of the series), parasite line A) 18.6% | activity, negative = inhibition ([14]; at 28.7 µM (top of the series), parasite line B) 9.39% | Potency (C2A) | Potency (CP191) | Potency (CP250) | Potency (FAB9) | Potency (JCK) | Potency (SC27B)
-23.6%: max response [7, 16]
active: Potency [2] 2 µM
-24.2%: max response [7, 15]
